Compounds without any hit were thinned out: in the full panel of roughly 83,000, 20% have a hit.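 Activity criterion: percent growth below 10, measured after cells in 96-well plates were exposed to a single compound concentration for 48 hours.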 Values without a mark were called inactive. The source made the active and inactive calls.
Experiments:
Assay in all cases: NCI-60 one-dose screen, 48 h (100 = growth as untreated, 0 = no growth, -100 = all killed)
Conditions in all cases: 10 µM unless noted
[1] = system: NCI-H23 lung
[2] = system: NCI-H226 lung
[3] = system: NCI-H322M lung
[4] = system: HOP-62 NSCLC
[5] = system: NCI-H460 lung
[6] = system: HOP-92 NSCLC
[7] = system: NCI-H522 lung
[8] = system: A549/ATCC NSCLC
[9] = system: 786-0 renal
[10] = system: COLO 205 colon

## CCOC(=O)C1=C(C)NC(C)=C(C(=O)OC(C)C)C1c1cccc(C#N)c1 (stereo not given)
[1]
  growth: 96.7%
[2]
  growth: 98.1%
[3]
  growth: 100%
[4]
  growth: 101%
[5]
  growth: 101%
[6]
  growth: 114%
[7]
  growth: 92.7%
[8]
  growth: 100%
[9]
  growth: 90.6%
[10]
  growth: 114%

## Cc1ccsc1[C@H]1c2[nH]c3ccccc3c2C[C@H]2C(=O)N(CCCCCCC(=O)NO)CC(=O)N12
[1]
  growth: 89.6%
[2]
  growth: 97.3%
[3]
  growth: 81.1%
[4]
  growth: 101%
[5]
  growth: 78.4%
[6]
  growth: 92.6%
[7]
  growth: 58.8%
[8]
  growth: 99.3%
[9]
  growth: 99.1%
[10]
  growth: 96.5%

## Cc1ccc(OCc2occc2C(=O)N2CCOCC2)cc1
[1]
  growth: 101%
[2]
  growth: 96.9%
[3]
  growth: 106%
[4]
  growth: -95.9% (active)
[5]
  growth: 107%
[6]
  growth: 103%
[7]
  growth: 100%
[8]
  growth: 109%
[9]
  growth: 98.7%
[10]
  growth: 117%

## CC1CC(=O)C2=C(C1)Nc1ccc(Br)cc1CC2c1c[nH]c2ccc(Br)cc12 (stereo not given)
[1]
  growth: 66.8%
[2]
  growth: 65.5%
[3]
  growth: 70.9%
[4]
  growth: 65.2%
[5]
  growth: 34.5%
[6]
  growth: 76.6%
[7]
  growth: 18.4%
[8]
  growth: 42.3%
[9]
  growth: 51.2%
[10]
  growth: 66.2%

## O=C(CSc1nnc(-c2cccs2)n1-c1ccccc1)Nc1ccccc1F
[1]
  growth: 90.8%
[2]
  growth: 96.3%
[3]
  growth: 103%
[4]
  growth: 76.9%
[5]
  growth: 96.6%
[6]
  growth: 93%
[7]
  growth: 55%
[8]
  growth: 89.6%
[9]
  growth: 99.4%
[10]
  growth: 70.8%

## C#CCOc1ccc(-c2csc(NC(=O)C=C)n2)cc1NS(=O)(=O)c1cccc2c(N(C)C)cccc12
[1]
  growth: 56.4%
[2]
  growth: 33.1%
[3]
  growth: 87.6%
[4]
  growth: 93.2%
[5]
  growth: 81.2%
[6]
  growth: 0.234% (active)
[7]
  growth: 29.9%
[8]
  growth: 65.4%
[9]
  growth: 8.71% (active)
[10]
  growth: 67.6%

## O=C1Nc2ccc(F)cc2/C1=C\C(=O)c1ccc(NS(=O)(=O)c2ccccc2)cc1
[1]
  growth: 84.3%
[2]
  growth: 95.6%
[3]
  growth: 93.8%
[4]
  growth: 103%
[5]
  growth: 101%
[6]
  growth: 82.7%
[7]
  growth: 70.2%
[8]
  growth: 97.4%
[9]
  growth: 98.6%
[10]
  growth: 113%

## CSc1ccc(/C(=N/N=C(N)N)c2ccc(F)cc2)cc1
[1]
  growth: -36.7% (active)
[2]
  growth: 0.244% (active)
[3]
  growth: 67.5%
[4]
  growth: 36.1%
[5]
  growth: 6.38% (active)
[6]
  growth: 33.4%
[7]
  growth: 8.51% (active)
[8]
  growth: 16.4%
[9]
  growth: 17.7%
[10]
  growth: -42.2% (active)

## Brc1ccc2[nH]cc(-c3nn4cc(-c5nccs5)nc4s3)c2c1
[1]
  growth: 31.2%
[2]
  growth: 50.5%
[3]
  growth: 51.5%
[4]
  growth: 12.8%
[5]
  growth: -45.3% (active)
[6]
  growth: -28.1% (active)
[7]
  growth: 67.6%
[8]
  growth: 4.76% (active)
[9]
  growth: -74.5% (active)
[10]
  growth: 11%

## CCOC(=O)c1cccc(NC2=C(Cl)C(=O)c3nc(C)ccc3C2=O)c1
[1]
  growth: 65.2%
[2]
  growth: 89.5%
[3]
  growth: 104%
[4]
  growth: 112%
[5]
  growth: 100%
[6]
  growth: 108%
[7]
  growth: 88.4%
[8]
  growth: 101%
[9]
  growth: 103%
[10]
  growth: 120%

## Cc1[nH]c(C(=O)Nc2ccc(C(=O)NCC3CCNCC3)cc2OC(C)C)c(Cl)c1Cl
[1]
  growth: 83%
[2]
  growth: 83.6%
[3]
  growth: 92.1%
[4]
  growth: 86.4%
[5]
  growth: 34.7%
[6]
  growth: 65.9%
[7]
  growth: 90.7%
[8]
  growth: 65.4%
[9]
  growth: 79.8%
[10]
  growth: -13.3% (active)

## CN1c2ccccc2Sc2cc(/C=N/Nc3ccnc4cc(Cl)ccc34)ccc21
[1]
  growth: 91.6%
[2]
  growth: 90.5%
[3]
  growth: 107%
[4]
  growth: 96.6%
[5]
  growth: 104%
[6]
  growth: 82.1%
[7]
  growth: 99.2%
[8]
  growth: 83.3%
[9]
  growth: 89.3%
[10]
  growth: 101%

## O=C1CSC(c2cn(-c3ccccc3)nc2-c2ccc(Cl)cc2)N1c1ccccc1 (stereo not given)
[1]
  growth: 96.9%
[2]
  growth: 98.4%
[3]
  growth: 112%
[4]
  growth: 99.6%
[5]
  growth: 111%
[6]
  growth: 100%
[7]
  growth: 95.7%
[8]
  growth: 98.1%
[9]
  growth: 106%
[10]
  growth: 120%

## CC1=C(C)C(=O)C(Nc2ccc(C)c(C)c2)=C(Br)C1=O
[1]
  growth: 76.9%
[2]
  growth: 89.6%
[3]
  growth: 102%
[4]
  growth: 104%
[5]
  growth: 99.6%
[6]
  growth: 3.51% (active)
[7]
  growth: 97.2%
[8]
  growth: 103%
[9]
  growth: 105%
[10]
  growth: 116%

## CCC(=C(c1ccc(OCCN2CCCCCC2)cc1)c1ccc(OCCN2CCCCCC2)cc1)c1ccc(Cl)cc1
[1]
  growth: 19.4%
[2]
  growth: 52.1%
[3]
  growth: 18%
[4]
  growth: 58.2%
[5]
  growth: -39.7% (active)
[6]
  growth: 32.3%
[7]
  growth: -5.58% (active)
[8]
  growth: -21.3% (active)
[9]
  growth: -81.1% (active)
[10]
  growth: -57.7% (active)

## Brc1cc(-c2cc(-c3ccc4c(c3)OC=CO4)[nH]n2)cs1
[1]
  growth: 79.3%
[2]
  growth: 92%
[3]
  growth: 91.4%
[4]
  growth: 84.7%
[5]
  growth: 97.8%
[6]
  growth: 101%
[7]
  growth: 81.3%
[8]
  growth: 93.9%
[9]
  growth: 106%
[10]
  growth: 98.5%

## COc1ccc2c(c1)c(-c1nn3cc(-c4ccncc4)nc3s1)cn2C
[1]
  growth: 88.7%
[2]
  growth: 88.6%
[3]
  growth: 85.4%
[4]
  growth: 67%
[5]
  growth: 53.1%
[6]
  growth: 11.6%
[7]
  growth: 68.9%
[8]
  growth: 98.7%
[9]
  growth: 93%
[10]
  growth: 81.5%

## CCN1CCN(c2ccc(NC(=O)Nc3ccc4c(ccn4-c4ccnc(C(=O)NC)c4)c3)cc2C(F)(F)F)CC1
[1]
  growth: 81.8%
[2]
  growth: 92.8%
[3]
  growth: 85.5%
[4]
  growth: 79.1%
[5]
  growth: 75.6%
[6]
  growth: 84.7%
[7]
  growth: 105%
[8]
  growth: 91.3%
[9]
  growth: 10.3%
[10]
  growth: 97.9%

## CNC(=O)c1cc(N2CCc3cc(NC(=O)Nc4ccc(N5CCOCC5)c(C(F)(F)F)c4)ccc32)ccn1
[1]
  growth: 18.7%
[2]
  growth: 35.2%
[3]
  growth: 56.2%
[4]
  growth: 12.1%
[5]
  growth: 9.77% (active)
[6]
  growth: 14.1%
[7]
  growth: 45.8%
[8]
  growth: 43.7%
[9]
  growth: 27.3%
[10]
  growth: 26.7%

## CCOC(=O)c1c(NCC(=O)Nc2cccc([N+](=O)[O-])c2)sc(C(C)=O)c1C
[1]
  growth: -40.7% (active)
[2]
  growth: -61.3% (active)
[3]
  growth: 95%
[4]
  growth: 7.61% (active)
[5]
  growth: -29% (active)
[6]
  growth: -24.7% (active)
[7]
  growth: -32% (active)
[8]
  growth: -13.5% (active)
[9]
  growth: -15% (active)
[10]
  growth: -42.9% (active)

## C/C(=N\NC(N)=S)c1nnn(-c2ccc([N+](=O)[O-])cc2)c1C
[1]
  growth: 95.4%
[2]
  growth: 93.1%
[3]
  growth: 95.3%
[4]
  growth: 99.4%
[5]
  growth: 100%
[6]
  growth: 98.7%
[7]
  growth: 89.6%
[8]
  growth: 103%
[9]
  growth: 103%
[10]
  growth: 103%

## CCN(CC)c1ccc(/C=N/NC(=O)c2ccc(NS(C)(=O)=O)cc2)c(O)c1
[1]
  growth: 23.3%
[2]
  growth: 39.3%
[3]
  growth: 25.2%
[4]
  growth: 13.2%
[5]
  growth: 3.18% (active)
[6]
  growth: 38.9%
[7]
  growth: 12.5%
[8]
  growth: 12.3%
[9]
  growth: 1.77% (active)
[10]
  growth: 5.67% (active)

## CCN(CC)CCOc1ccc(C(=C(c2ccccc2)C2CCCC2)c2ccc(OCCN(CC)CC)cc2)cc1
[1]
  growth: 16.7%
[2]
  growth: 12.8%
[3]
  growth: 59.5%
[4]
  growth: 50.2%
[5]
  growth: 17.2%
[6]
  growth: -30.8% (active)
[7]
  growth: 2.43% (active)
[8]
  growth: 37.4%
[9]
  growth: 62.6%
[10]
  growth: -83.9% (active)

## CC/C(=C(/c1ccc(Cl)cc1)c1ccc(OCCN)cc1)c1ccccc1
[1]
  growth: 96%
[2]
  growth: 105%
[3]
  growth: 108%
[4]
  growth: 116%
[5]
  growth: 60.2%
[6]
  growth: 103%
[7]
  growth: 98.1%
[8]
  growth: 86.2%
[9]
  growth: 87.9%
[10]
  growth: 18%

## N#Cc1c(-c2cccs2)c(C#N)c(=O)n(Cc2nc3ccccc3[nH]2)c1N
[1]
  growth: 90.7%
[2]
  growth: 87%
[3]
  growth: 98.5%
[4]
  growth: 93.3%
[5]
  growth: 101%
[6]
  growth: 95.2%
[7]
  growth: 95.1%
[8]
  growth: 103%
[9]
  growth: 103%
[10]
  growth: 111%

## NS(=O)(=O)c1ccc(Nc2nc(Nc3ccccc3)nc(N3N=C(c4ccc(Cl)cc4)CC3c3ccc(Cl)cc3)n2)cc1 (stereo not given)
[1]
  growth: 54.8%
[2]
  growth: 55.1%
[3]
  growth: 64.5%
[4]
  growth: 75.8%
[5]
  growth: 20.1%
[6]
  growth: 75%
[7]
  growth: 83.6%
[8]
  growth: 66.7%
[9]
  growth: 65.8%
[10]
  growth: 8.73% (active)

## CC1CCN(CC(=O)Nn2c(COc3ccccc3)nc3ccccc3c2=O)CC1
[1]
  growth: 91.7%
[2]
  growth: 84.6%
[3]
  growth: 95.4%
[4]
  growth: 91.9%
[5]
  growth: 90.6%
[6]
  growth: 96.2%
[7]
  growth: 75.4%
[8]
  growth: 90.9%
[9]
  growth: 99%
[10]
  growth: 84.1%

— PubChem BioAssay (NCI)
